Screening data as filed in PubChem.
Only a selection was taken, and hits are over-represented in it overall.
Sm TGR block: blocks Schistosoma mansoni thioredoxin glutathione reductase. purified TGR, DTNB reduction, TNB absorbance 405 nm. 360,000 compounds, 3% hits. Potency, µM (series often up to 114 µM), inactives show top-dose activity change, negative = inhibition, actives largely listed as inhibitors. AID 485364; also: potency is read from the fitted curve at half-maximal effect; % is scaled to controls: 0 for no effect and ±100 for the full control effect; nearly all actives have a fitted effect of over 60% in size
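Kinetic colorimetric format: TGR-catalysed, NADPH-driven DTNB reduction monitored via TNB absorbance. Enzyme dispensed at 20 nM; compound exposure 15 min at room temperature before reaction start.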
FBPA Giardia inh: inhibitors of Giardia lamblia fructose-1,6-bisphosphate aldolase. 290,000 compounds, 0.71% hits. Potency, µM (highest dose often 59.6 µM), without a hit: top-dose activity, negative = inhibition, most hits filed as inhibitors. purified Giardia FBPA. AID 2451. A8B2U2; also: potency is read from the fitted curve at half-maximal effect; % is scaled to controls: 0 for no effect and ±100 for the full control effect; nearly all actives have a fitted effect of over 55% in size
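40 nM FBPA preincubated 10 min at RT with compound (up to 57.5 uM final), then substrate plus GAPDH/TPI/NAD/arsenate coupling and diaphorase/resazurin added. Fluorescence read after 20 min at RT, 525/598 nm.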
LmPK inh: LmPK (Leishmania mexicana) enzyme inhibition; Q27686; purified LmPK, Kinase-Glo ATP luminescence, 1 h; Potency, µM (top dose mostly 57.5 µM), inactives show top-dose activity change, negative = inhibition, actives largely listed as inhibitors; 290,000 compounds, 0.37% hits; AID 1721; also: potency is read from the fitted curve at half-maximal effect; % is scaled to controls: 0 for no effect and ±100 for the full control effect
Target sequence (Q27686 whole entry, looked up): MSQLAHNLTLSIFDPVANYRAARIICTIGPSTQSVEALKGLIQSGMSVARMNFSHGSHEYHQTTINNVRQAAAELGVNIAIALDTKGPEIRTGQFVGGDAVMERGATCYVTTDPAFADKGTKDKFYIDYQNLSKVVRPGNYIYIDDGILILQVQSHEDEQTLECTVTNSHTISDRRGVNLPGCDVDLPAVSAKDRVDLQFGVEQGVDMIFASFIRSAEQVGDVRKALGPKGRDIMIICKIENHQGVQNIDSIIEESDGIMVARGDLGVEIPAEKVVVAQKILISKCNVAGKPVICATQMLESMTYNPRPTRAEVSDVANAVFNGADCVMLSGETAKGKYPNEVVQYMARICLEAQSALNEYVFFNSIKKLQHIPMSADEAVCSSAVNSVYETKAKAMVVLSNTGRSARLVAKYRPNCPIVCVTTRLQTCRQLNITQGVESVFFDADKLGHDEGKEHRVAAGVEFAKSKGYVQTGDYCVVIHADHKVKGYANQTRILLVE
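Pyruvate kinase activity monitored as ATP production (luciferase luminescence). Conditions: 0.1 nM enzyme, 0.5 mM PEP, 0.1 mM ADP, 1 h, RT; normalized against uninhibited and no-enzyme wells.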
CHX counter: counter-screen hit for Shiga toxin inhibitors, cycloheximide | AID 2314 | max response, % | 300,000 compounds, 12% hits | cell reporter, cycloheximide protein synthesis inhibition counterscreen; in the data active = max response mostly above about 13%, no sharp cut-off; inactive = mostly below about 14%; also: read at 38.3 µM for the half of the compounds with a filed dose; 0% is about no effect
Shiga inhibitor: inhibitors of Shiga toxin in Vero cells; 290,000 compounds, 9.2% hits; inhibition, % at 38.7 µM; Vero cells, Shiga toxin protein synthesis inhibition reporter; in the data active = inhibition mostly above about 28%, no sharp cut-off; inactive = mostly below about 43%; also: 0% is about no effect
TbPYK inhibitor: blocks Trypanosoma brucei pyruvate kinase; AID 624173; Potency, µM (top dose mostly 76.8 µM), for inactives: top-dose activity, negative = inhibition, actives largely listed as inhibitors; 410,000 compounds, 0.12% hits; TbPYK enzyme, Kinase-Glo Plus ATP luminescence, 45 min; Q57TT1; also: potency is read from the fitted curve at half-maximal effect; % is scaled to controls: 0 for no effect and ±100 for the full control effect; nearly all actives have a fitted effect of over 50% in size
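Readout: single end-point luminescence (Kinase-Glo Plus, 10 min). Reaction conditions were TbPYK/substrate plus 130 uM ADP, 45 min at RT, pH 7.2 TEA buffer. No-enzyme wells served as controls, and data were normalized before concentration-response fitting.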
Active calls of the source: *; u = inconclusive; x = no result given. Unless noted, calls follow the shape of the dose curve; as a rule, active = well fitted curve in the direction sought with a large enough effect; inconclusive = small, poorly fitted or top-dose-only effect, or another doubt; inactive = no such curve, though single readings can be large; an effect the other way counts as inactive or inconclusive.

SMILES	Sm TGR block	FBPA Giardia inh	LmPK inh	CHX counter	Shiga inhibitor	TbPYK inhibitor
CCn1c(C)nc2cc(C(=O)N/N=C/c3ccc(O)c(O)c3O)ccc21	x	13µM*	1%	11	10	u
Clc1cccc(-c2cc3nc4c(c(N5CCN(c6cnccn6)CC5)n3n2)CCCC4)c1	5%	-4%	0%	38*	37*	0%
O=C(NC(=S)Nc1ccc(N2CCOCC2)cc1)c1ccc(Cl)cc1	-1%	-4%	6%	6	7	1%
O=C(CCc1ccccc1)NC(=S)Nc1ccccc1[N+](=O)[O-]	-22%	-33%	0%	12	33	1%
COc1ccccc1C(CCN(Cc1ccccc1)C(C)=O)c1ccco1 (configuration not stated)	18µM*	13%	-14%	-2	-4	-3%
O=C(Nc1ccc(-c2ccc3nncn3n2)cc1)C1CCCC1	18%	2%	-1%	22*	87*	-1%
Cc1ccc(O)c(CO)n1	4%	1%	-1%	-2	-6	-4%
N/C(=N\OC(=O)Cc1ccccc1[N+](=O)[O-])c1cccc(Br)c1	-8%	-1%	-2%	18*	27	7%
CCC(Sc1nnc(C)n2c1cc1sccc12)C(=O)Nc1ccccc1F (configuration not stated)	2%	x	x	x	x	1%
CN(C)c1ccc(-c2noc(-c3ccccc3O)n2)cc1	17%	3%	-10%	47*	126*	-1%
CCCNC(=O)c1noc2c1CCc1ccccc1-2	1%	-18%	-3%	42*	64*	1%
CCOc1cc(OCC)cc(C(=O)NC(=S)Nc2cccc(C(F)(F)F)c2)c1	-31%	-1%	6%	1	-10	-5%
Cc1cc(C)cc(NS(=O)(=O)CCCS(=O)(=O)Nc2cc(C)cc(C)c2)c1	x	x	x	x	x	-6%
O=C(CN1CCN(S(=O)(=O)c2ccc(Cl)cc2)CC1)c1ccc(O)c(O)c1	20µM*	x	-1%	1	2	-23%
O=C(NCCS(=O)(=O)N1CCN(c2ccc(F)cc2)CC1)c1cc(=O)c2ccccc2o1	3%	x	x	x	x	-5%
CCc1ccc(OCc2ccc(C(=O)NCc3ccccn3)o2)cc1	-21%	21%	2%	32*	19	-7%
CC(C)(S)C(=O)N[C@H](CS)C(=O)O	x	x	x	x	x	-20%
O=Cc1s/c(=N\S(=O)(=O)c2ccccc2)n(CCCCl)c1Cl	0.63µM*	2%	0%	-3	-25	-11%
CC(=O)NNc1ncnc2c1cnn2-c1ccc(C)cc1	-1%	0%	9%	37*	86*	-3%
COc1cccc(/C=N/n2c(=O)[nH]c3ccccc32)c1OC	-8%	-2%	0%	38*	42*	-2%
O=C(Cc1ccccc1[N+](=O)[O-])NCc1ccc2c(c1)OCO2	-25%	9%	-23%	58*	69*	-1%
N/C(=N\O)c1ccc(NC(=O)c2ccc(Br)o2)cc1	2%	5%	-8%	45*	81*	-15%
CNC(=O)N(O)C1N(/N=C/c2ccccc2O)C(=S)SC1(C)C (configuration not stated)	7%	-14%	7%	15*	28	1%
O=C(Nc1c(Cl)cccc1Cl)c1cc(-c2ccco2)on1	-1%	x	-1%	15	21	-6%
COc1ccc(NC(=O)Nc2cc(C)ccn2)cc1	x	x	x	x	x	-11%
